Source: PubChem BioAssay
Pf growth 96h: P. falciparum growth inhibition at 96 hour, primary screen for plastid delayed-death inhibitors | Potency, µM (titrated, usually from 28.7 µM), for inactives: at the highest dose activity change, negative = inhibition, hits mostly inhibitors | P. falciparum luciferase reporter growth, 96 h | 320,000 compounds, 6.9% hits; further: potency means the concentration at half of the fitted maximal effect; on the % scale 0 is the no-effect control and ±100 the full control effect
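P. falciparum expressing integrated firefly luciferase grown in erythrocytes (2% hematocrit, 0.05% parasitemia final) with compounds for 96 hours at 37 C, 5% CO2. Growth inhibition read as loss of luminescence after adding luciferase detection reagent.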
Cycloheximide cs: affects cycloheximide protein synthesis inhibition readout, counter-screen | 300,000 compounds, 12% hits | cell reporter, cycloheximide protein synthesis inhibition counterscreen | max response, % | AID 2314; in the data active means max response mostly above about 13%, no sharp cut-off; inactive means mostly below about 14%; further: read at 38.3 µM for the half of the compounds with a filed dose; 0% is about no effect
Shiga toxin inh: inhibitors of Shiga toxin in Vero cells; Vero cells, Shiga toxin protein synthesis inhibition reporter; 290,000 compounds, 9.2% hits; inhibition, % at 38.7 µM; in the data active means inhibition mostly above about 28%, no sharp cut-off; inactive means mostly below about 43%; further: 0% is about no effect
Pf growth 48h: P. falciparum growth inhibition at 48 hours (one generation); 310,000 compounds, 5.9% hits; P. falciparum luciferase growth in erythrocytes, 48 h; Potency, µM (series often up to 28.7 µM), for inactives: at the highest dose activity change, negative = inhibition, hits mostly inhibitors; AID 504832; further: potency means the concentration at half of the fitted maximal effect; on the % scale 0 is the no-effect control and ±100 the full control effect
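Growth was read as firefly luciferase luminescence after a 48 h, 37 C, 5% CO2 exposure of compounds to reporter-bearing P. falciparum cultures (0.1% parasitemia, 2% hematocrit final) in Albumax-supplemented RPMI 1640.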
An asterisk follows results filed as active; u = inconclusive; x = no result shown; + = active, no number. This is a sample that favours compounds with a hit; in the whole collection about 21% have one here. Unless noted, the call rests on the fitted dose curve; in most records, active means well fitted inhibition curve with a large enough effect; inconclusive means small, poorly fitted or top-dose-only effect, or another doubt; inactive means no such curve, though single readings can be large or run the other way.

SMILES	Pf growth 96h	Cycloheximide cs	Shiga toxin inh	Pf growth 48h
CCCCn1c(=O)n(CC(O)c2ccccc2)c(=O)c2c1ncn2C1CCCC1 (configuration not stated)	u	4	-15	2.9µM*
COc1cccc(OCc2nc3ccccc3[nH]2)c1	u	36*	93*	x
CC(=O)N/C(=N\c1nc(C)cc(C)n1)Nc1ccccc1Cl	1%	7	-1	1%
CCN1C(=NCc2cc(OC)c(OC)c(OC)c2)N[C@@H](c2ccccc2)C(C(=O)OC)=C1C	4.7µM*	-2	-5	-23%
COc1ccc(-n2c(=O)/c(=C\c3cccs3)s/c2=C(/C#N)C(=O)N2CCN(C)CC2)cc1	20%	9	-12	u
CCOC(=O)C(NCc1ccc(F)cc1)(NC(=O)c1ccccc1)C(F)(F)F (configuration not stated)	10µM*	-1	-2	-20%
CCOc1ccc2c(c1)c(N=Nc1cccc(C(=O)O)c1)c(O)n2C	u	58*	62*	95%
CCc1c(C(=O)NNC(=S)NCCc2ccccc2)csc1C	1%	12*	14	35%
CCc1cc2c(=O)n(-c3ccccc3)c(SCC(N)=O)nc2s1	-6%	14	-8	-15%
CNc1c(NS(=O)(=O)c2ccc(CC(C)C)cc2)c(=O)oc2ccccc12	124%	1	-12	3%
COc1ccc(/C=N/c2oc(C)c(C)c2C#N)c(OC)c1	12µM*	-3	-7	-9%
CC(C)(C)NC(=O)C(c1ccncc1)N(C(=O)Cn1nnc(-c2ccc(F)cc2)n1)c1ccccc1F (configuration not stated)	36%	21*	38	u
C=C1CCN(C(C)C(=O)OCc2ccc(C)cc2)S(=O)(=O)c2ccccc21 (configuration not stated)	x	-1	9	x
C/C=C(\C)CN1CCCC(N(C)CCc2ccc(OC)c(OC)c2)C1 (configuration not stated)	-2%	-3	-3	u
Cn1[nH]c(=O)c2ccccc2c1=O	-11%	0	-17	23%
COc1cccc(OCc2nc3ncc(Br)cc3[nH]2)c1	u	17*	31	34%
O=C(CCN1C(=O)/C(=C/C=C/c2ccccc2)SC1=S)Nc1ccccn1	-59%	-10	-23	2%
O=C(c1cccc(S(=O)(=O)Nc2ccccc2F)c1)N1CCN(c2ccccc2F)CC1	4%	0	-9	12%
NC1=NC2(CCCCC2)N(c2ccc(F)cc2)C(N)=N1	-3%	-4	5	13µM*
CCOC(=O)NCCOc1ccc(Oc2ccccc2)cc1	x	21*	30*	x
COC(=O)Nc1ccc2c(c1)Nc1ccccc1CC2	51%	+	x	-6%
COc1ccc(/C=C/C(=O)Nc2ccccc2C(=O)O)cc1OC	u	23	50	103%
COCCCNC(=O)c1cc2cc3cc(OC)ccc3nc2o1	-21%	20*	19	10µM*
Cc1cc(O)c(C(=O)/C=C/c2ccccc2Br)c(=O)o1	-16%	20*	x	u
O=C(NCC1CCCO1)c1ccc[nH]1 (configuration not stated)	24%	-1	-10	16%
SMILES	Pf growth 96h	Cycloheximide cs	Shiga toxin inh	Pf growth 48h
CCCCNC(=O)O[C@@H]1C[C@H]2CCC(=O)N3CC[C@@H](C1)[C@@H]23	-2%	-3	-6	8%
COCCNc1nc(C)c(C(C)=O)s1	28%	-1	-10	20%
Cc1ccc(CNC(=O)C2CC(c3ccccc3C(F)(F)F)=NO2)cc1 (configuration not stated)	74%	-2	-6	46%
CCN(Cc1ccncc1)C(=O)c1ccccc1NS(=O)(=O)c1ccc(F)cc1	38%	6	-15	9%
COc1ccc(NC(=O)N2CCCc3ccccc32)cc1	-7%	18*	122*	47%
O=C(Oc1cc(Cl)ccc1Cl)c1ccc(N2CCOCC2)c([N+](=O)[O-])c1	0%	-5	-9	15%
Fc1ccc(SCCc2ccncc2)cc1	15%	3	-2	7%
Nc1cccc(CP(=O)(c2ccccc2)c2ccccc2)c1	-17%	x	x	u
CCOc1ccc(NC(=O)CN(C)C(=O)c2cccnc2Sc2ccccc2Cl)cc1OCC	13%	x	x	u
CCN(C(=O)CSc1nnc(CNc2cccc(OC)c2)n1C1CCCCC1)C1CCS(=O)(=O)C1 (configuration not stated)	4.1µM*	21	-9	u
CSc1nc(O)c(/C=C2\C=Nc3ccccc32)[nH]1	24%	62*	140*	132%
COc1cc(S(=O)(=O)N2CCC(O)(c3cccc(C(F)(F)F)c3)CC2)ccc1-n1cnnn1	u	-3	-6	10µM*
O=C1Nc2cc(C(=O)NCCN3CCCCCC3)ccc2S/C1=C\c1ccccc1	u	-13	-21	u
CC(=O)c1sc(N/N=C2\CC3CC2C(C)C3(C)C)nc1C (configuration not stated)	u	34*	48*	-29%
COc1ccc(Nc2nc(-c3c[nH]c4ccccc34)cs2)cc1	-100%	32*	67	u
O=C1c2ccccc2S(=O)(=O)N1CC1CC(c2ccccc2)=NO1 (configuration not stated)	11%	44*	89*	37%
CC(=O)C[C@H](O)CC(=O)[C@H]1OC(=O)CC/C=C\Cc2ccccc21	40%	x	x	12%
c1ccc(CCCc2nc(-c3cccnc3)no2)cc1	u	19*	43*	5%
O=C(c1ccc(NS(=O)(=O)c2ccc3[nH]c(=O)[nH]c3c2)cc1)N1CCCC(C(F)(F)F)C1 (configuration not stated)	42%	x	x	-23%
CC(C)C(=O)NCC(c1ccc2c(c1)OCO2)N1CCOCC1 (configuration not stated)	25%	-7	9	17%
CC(C)NC(=O)/C(C#N)=C/c1ccc(N(C)C)o1	135%	16*	60*	74%
COc1ccc(NC(=O)CCC(=O)OCC(=O)c2ccc(Oc3ccc([N+](=O)[O-])cc3)cc2)cc1	9.3µM*	1	-13	9%
CC(=O)Nc1cccc(-c2csc(NCc3ccco3)n2)c1	72%	17	51*	u
O=C(COc1cc(Cl)c(Cl)cc1Cl)NC(=O)Nc1ccc2c(c1)OCCO2	135%	76*	145*	90%
CCOC(=O)c1ccc(NC(=S)NCc2ccco2)cc1	-15%	14	63*	0%
SMILES	Pf growth 96h	Cycloheximide cs	Shiga toxin inh	Pf growth 48h
C=CCn1c(-c2cccs2)nc2nc3ccccc3nc21	x	30*	45*	19%
c1ccc(C2[C@H]3CN(CC4CCCCC4)[C@H](c4ccccc4)C34CC2(c2cccnc2)C4)cc1 (some centres not stated)	u	-2	-4	4.1µM*
C/C(N)=C(/C#N)C(=O)COc1ccc(Cl)cc1Cl	27%	48*	47	18%
Cc1ccc(C2C3C(=O)N(c4ccc(C)cc4)C(=O)C3N3CCCN23)cc1 (configuration not stated)	u	4	-7	u
S=C(NNc1ccnc2cc(Cl)ccc12)Nc1ccc(Cl)cc1Cl	0.74µM*	-3	1	1.9µM*
CC(=O)N1N=C(c2cccc([N+](=O)[O-])c2)OC1(C)c1cccs1 (configuration not stated)	-10%	6	8	-9%
